PubChem BioAssay AID540253 (National Center for Advancing Translational Sciences (NCATS), 2011)
In all, about 340,000 compounds went through this assay and about 240 (0.071%) were called active. Another 5% or so got no clear call; they are omitted. Calls come from the whole dose curve. What follows is part of a selection rich in actives, with near analogues and random picks from the rest. A call without a number means that no potency is given here.
Note: nearly all actives have a fitted effect of over 45% in size.
Potency is the fitted concentration of half-maximal effect.

These molecules were tested against Snurportin-1 (Homo sapiens) + GTP-binding nuclear protein Ran (Homo sapiens) + Importin subunit beta-1 (Homo sapiens) (UniProt O95149+P62826+Q14974) (assay: qHTS Assay for Inhibitors of RanGTP induced Rango (Ran-regulated importin-beta cargo) - Importin beta complex dissociation). Details: Biochemical FRET Rango-importin beta; series mostly up to 46.1 µM.
From the text: NIH Molecular Libraries Probe Production Centers Network [MLPCN] NIH Chemical Genomics Center [NCGC] MLPCN Grant: R03 MH090808-01A1 Assay Submitter (PI): Petr Kalab NCGC Assay Overview: The small GTPase Ran regulates transport of macromolecules between the nucleus and the cytoplasm (nuclear transport) and has important functions in mitotic spindle assembly, nuclear envelope (NE) formation and nuclear pore complex (NPC) assembly. RanGTP gradient is thought to promote spindle assembly by providing a spatial clue to microtubule nucleation and Aurora A activation. Because the localized release and binding of importin alpha cargos relays this spatial clue to SAFs, inhibitors of the Rango - importin beta complex can then be used in further understanding their role in cell cycle specifically in mitosis progression. […] Activation of Aurora A has been linked to different types of cancer and a number of Aurora kinase inhibitors are being developed as potential canter therapeutics; therefore, identified inhibitors of this complex could be developed into potential anti-mitotic probes for cancer treatment. Purified recombinant proteins Rango - importin beta and RanGTP-RCC1 stock premixes were provided by the assay submitter. The assay used a fluorescence resonance energy transfer (FRET) Rango biosensor that contains the IBB of human snurportin 1 flanked by yellow fluorescent protein (EYFP) at the amino terminus and cerulean CFP10 at the carboxy terminus. […] RanGTP binding to the complex (in the presence of RCC1) releases the Rango from the complex. The flexibility of the IBB in the freed Rango allows the donor - acceptor fluorophores to interact, resulting in a high FRET signal. Inhibitors will therefore be identified based on the ability to interfere with the FRET signal increase. DMSO treated and no RanGTP-RCC1 (buffer only) wells were used as negative and positive controls respectively. FRET readings were obtained at two time points. FRET reading prior to importin beta addition (pre-read) were used flag potential compound interference; FRET reading after importin beta addition (post-read) were used to identify inhibitors.
NCGC Assay Protocol Summary: Two and a half uL/well of Rango- importin beta premix solution (0.1 uM Rango, 0.25 uM importin beta, 1x PBS, 1mM DTT, 0.02% Tween-20, 0.1% BSA final concentrations) was dispensed into 1536-well assay plates (Greiner, solid black medium-binding plates) with Aurora Discovery BioRAPTR Flying Reagent Dispenser (FRD; Beckton-Dickenson). Compound solution (23 nL) was transferred to the assay plate using Kalypsys pin tool equipped with a 1536-pin tool and incubated at room temperature for 5 min followed by a FRET pre-read using the PerkinElmer Envision plate reader. Two and a half uL/well of RanGTP-RCC1 premix solution (0.6 uM Ran, 2mM GTP, 0.2 uM RCC1, 1x PBS, 1mM DTT, 0.02% Tween-20, 0.1% BSA final concentrations) were then added and incubated at room temperature giving a final reaction volume of 5uL. After 45min FRET post-read was obtained via the Envision plate reader using the same optics and settings as the pre-read (CFP/YFP optimized dual optical module D450/D505; excitation mirror CFP 430/24 nm; and emission filters CFP 486/10 nm and YFP 530/10 nm).
`NC1=NOC(=O)C1C1CCCCC1` (stereo not drawn) was tested, and the Potency was “inactive”. For `Cc1ccc(S(=O)(=O)n2oc(=O)c(C3CCCCC3)c2N)cc1`, the Potency was “inactive”. With `NC(=O)C1CCN(C(=O)c2cc(S(=O)(=O)N3CCN(c4ccccc4)CC3)ccc2Cl)CC1` the Potency was “inactive”. In the case of `CCOC(=O)C(CO)NC(=O)C1(NC(C)=O)CCCC1` (stereo not drawn), the Potency is reported as “inactive”. In the case of `O=C(Nc1c(Br)cc2c(c1Br)Cc1ccccc1-2)C(F)(F)F`, the Potency is reported as “inactive”. With `Cn1c(NC(=O)c2ccccc2)nc2ccccc21` the Potency was “inactive”. In the case of `O=C(/C=C/c1ccc([N+](=O)[O-])o1)NNC(=O)c1ccc(F)cc1`, the Potency is reported as 20.6 µM [inhibitor] (active). In the case of `O=C(O)c1ccc([N+](=O)[O-])cc1Sc1ccsc1`, the Potency is reported as “inactive”. For `CSCCC(NC(=O)COc1ccccc1)C(=O)N1CCN(c2cccc(C(F)(F)F)c2)CC1` (stereo not drawn), the Potency was “inactive”. For `CN(C)c1ccc(CSc2ccccc2)cc1`, the Potency was “inactive”. In the case of `CCOc1ccc(CCNC(=O)COC(=O)C2CCN(S(=O)(=O)c3ccccc3)CC2)cc1OCC`, the Potency is reported as “inactive”. `Cc1nc(N)sc1-c1ccccc1` was tested, and the Potency was “inactive”. With `CN(CCc1ccccc1)C(=O)c1cccc(NC(=O)Cc2cccc(NC(=O)C3CCCN(C(=O)C4CCC4)C3)c2)c1` (stereo not drawn) the Potency was “inactive”. `O=C1OCC2=C1C(c1ccc(Cl)cc1)c1cc3c(cc1O2)OCO3` (stereo not drawn) was tested, and the Potency was “inactive”. `COc1ccc(CC(=O)NC(C)c2ccc(Cl)c(Cl)c2)cc1S(=O)(=O)N1CCOCC1` (stereo not drawn) was tested, and the Potency was “inactive”. For `COc1cccc(/C=N/Nc2ccc(S(=O)(=O)Nc3ccccc3C(=O)O)cc2[N+](=O)[O-])c1O`, the Potency was “inactive”. `CCOC(=O)C1=NN(c2ccc(Cl)cc2)/C(=C/C2=NCCc3cc(OC)c(OC)cc32)S1` was tested, and the Potency was “inactive”. `COc1ccc(C2NCCCC2c2ccccc2)cc1` (stereo not drawn) was tested, and the Potency was “inactive”. With `O=C(NN=CC=Cc1ccccc1)C(O)C(O)C(=O)NN=CC=Cc1ccccc1` (stereo not drawn) the Potency was “inactive”. In the case of `O=C(O)C(c1cccs1)C1(O)CCCCC1` (stereo not drawn), the Potency is reported as “inactive”. In the case of `CN(C(=O)c1cccc(NC(=O)Cc2ccc(NC(=O)C3CCCN(C(=O)C4CC4)C3)cc2)c1)C1CC1` (stereo not drawn), the Potency is reported as “inactive”. In the case of `COC(=O)C1=C(C)N(c2ccc(Br)cc2)C(=O)/C1=C\c1ccco1`, the Potency is reported as “inactive”. For `O=c1nc(NO)ccn1C1CCCO1` (stereo not drawn), the Potency was “inactive”. In the case of `CCOc1cc(C(=O)Nc2ccc(S(=O)(=O)Nc3cnc4ccccc4n3)cc2)cc(OCC)c1OCC`, the Potency is reported as “inactive”. `O=C(Cc1ccc(Cl)cc1)c1ccccc1` was tested, and the Potency was “inactive”. `O=C(Cc1ccc(S(=O)(=O)N2CCOCC2)s1)Nc1ccc(Br)c(C(F)(F)F)c1` was tested, and the Potency was “inactive”. With `Cc1ccccc1N1CCN(C(=O)c2cccnc2)CC1` the Potency was “inactive”. For `COC(=O)c1ccc(NCc2cc(O)ccc2O)cc1`, the Potency was “inactive”. For `O=C(NNC(=O)C1CCCC1)c1ccc(F)cc1`, the Potency was “inactive”. In the case of `NN=C(NN=Cc1ccccc1)c1ccccc1`, the Potency is reported as “inactive”. In the case of `Nc1cc2c(cc1Br)-c1ccc(F)cc1C2=O`, the Potency is reported as “inactive”. `CC(C)=CCc1ccc(O)c(=O)cc1C(C)C` was tested, and the Potency was “inactive”. For `CCCCN1CC(CO)Oc2cccc(F)c2S1(=O)=O` (stereo not drawn), the Potency was “inactive”.
